Drawing on PMC7862700, “An all-to-all approach to the identification of sequence-specific readers for epigenetic DNA modifications on cytosine”, this text covers binding signal for seven sequences.

Experiment in all cases: DAPPL (digital affinity profiling via proximity ligation, sequencing); 10 mM Tris-HCl pH 7.5, 50 mM NaCl, 1 mM DTT, 4% glycerol, room temperature, 30 min; GST-TFs on glutathione beads, 16-mer random dsDNA library, 0.1% formaldehyde crosslink after washing; high values mean tight binding
Holding throughout (conditions): protein: recombinant; tags: N-terminal GST; dsDNA, one strand shown

For one experiment, the target named is T1, FLI1 (Homo sapiens, UniProt Q01543 1-452).
T1 sequence: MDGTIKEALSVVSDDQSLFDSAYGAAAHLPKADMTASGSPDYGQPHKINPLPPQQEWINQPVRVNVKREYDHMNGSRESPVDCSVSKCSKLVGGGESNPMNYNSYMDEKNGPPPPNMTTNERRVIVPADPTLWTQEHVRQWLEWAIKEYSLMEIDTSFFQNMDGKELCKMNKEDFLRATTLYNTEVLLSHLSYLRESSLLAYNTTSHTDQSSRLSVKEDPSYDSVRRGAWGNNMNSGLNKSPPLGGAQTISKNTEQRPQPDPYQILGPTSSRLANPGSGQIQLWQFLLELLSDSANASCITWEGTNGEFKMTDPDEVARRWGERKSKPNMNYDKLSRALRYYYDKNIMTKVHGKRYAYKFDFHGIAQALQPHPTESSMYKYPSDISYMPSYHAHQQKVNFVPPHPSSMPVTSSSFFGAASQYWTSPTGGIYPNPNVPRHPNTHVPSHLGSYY
The method, boiled down: (§1)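 Pools of DNA-barcoded human transcription factors, expressed in yeast as GST fusions on glutathione beads and combined with a tag-only sample, were incubated with 200 nmole of a 16-mer random double-stranded DNA library. Incubation took 30 min at room temperature in Tris/NaCl/DTT/glycerol buffer and was followed by washing, 0.1% formaldehyde crosslinking, proximity ligation (BsaI/T4 ligase, 1 h, 37 °C), PCR amplification and sequencing on an Illumina NextSeq500. Binding signal is the ratio of a hexamer's read frequency for a factor to its frequency for the tag-only sample.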

For another experiment, the target named is T2, ELK1 (Homo sapiens, UniProt P19419 1-428).
T2 sequence: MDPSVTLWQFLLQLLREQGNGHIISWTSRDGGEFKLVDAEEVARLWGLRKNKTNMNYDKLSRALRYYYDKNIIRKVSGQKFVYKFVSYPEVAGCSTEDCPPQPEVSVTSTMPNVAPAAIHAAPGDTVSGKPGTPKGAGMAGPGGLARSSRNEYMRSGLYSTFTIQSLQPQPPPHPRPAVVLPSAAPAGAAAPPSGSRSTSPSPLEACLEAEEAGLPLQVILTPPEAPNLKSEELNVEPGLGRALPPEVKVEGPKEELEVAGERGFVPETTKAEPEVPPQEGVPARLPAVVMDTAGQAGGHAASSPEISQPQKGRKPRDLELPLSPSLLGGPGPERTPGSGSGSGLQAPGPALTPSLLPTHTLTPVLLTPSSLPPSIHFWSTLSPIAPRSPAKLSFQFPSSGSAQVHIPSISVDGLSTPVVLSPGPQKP
The method, boiled down: as §1

Another experiment addresses T3, GABPA (Homo sapiens, UniProt Q06546 1-454).
T3 sequence: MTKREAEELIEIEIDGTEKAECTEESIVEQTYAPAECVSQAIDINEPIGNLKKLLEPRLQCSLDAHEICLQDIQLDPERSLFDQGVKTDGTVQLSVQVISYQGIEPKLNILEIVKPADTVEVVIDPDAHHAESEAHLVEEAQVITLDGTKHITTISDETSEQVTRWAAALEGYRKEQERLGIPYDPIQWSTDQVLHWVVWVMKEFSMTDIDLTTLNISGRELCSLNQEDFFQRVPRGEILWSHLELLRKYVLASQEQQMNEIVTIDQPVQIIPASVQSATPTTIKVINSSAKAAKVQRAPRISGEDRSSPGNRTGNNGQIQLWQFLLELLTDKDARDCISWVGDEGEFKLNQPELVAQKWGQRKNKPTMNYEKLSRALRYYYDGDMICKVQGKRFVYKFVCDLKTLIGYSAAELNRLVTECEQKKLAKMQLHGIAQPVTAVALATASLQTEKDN
The method, boiled down: as §1

Another experiment has as its target T4, ERG (Homo sapiens, UniProt P11308 1-479).
T4 sequence: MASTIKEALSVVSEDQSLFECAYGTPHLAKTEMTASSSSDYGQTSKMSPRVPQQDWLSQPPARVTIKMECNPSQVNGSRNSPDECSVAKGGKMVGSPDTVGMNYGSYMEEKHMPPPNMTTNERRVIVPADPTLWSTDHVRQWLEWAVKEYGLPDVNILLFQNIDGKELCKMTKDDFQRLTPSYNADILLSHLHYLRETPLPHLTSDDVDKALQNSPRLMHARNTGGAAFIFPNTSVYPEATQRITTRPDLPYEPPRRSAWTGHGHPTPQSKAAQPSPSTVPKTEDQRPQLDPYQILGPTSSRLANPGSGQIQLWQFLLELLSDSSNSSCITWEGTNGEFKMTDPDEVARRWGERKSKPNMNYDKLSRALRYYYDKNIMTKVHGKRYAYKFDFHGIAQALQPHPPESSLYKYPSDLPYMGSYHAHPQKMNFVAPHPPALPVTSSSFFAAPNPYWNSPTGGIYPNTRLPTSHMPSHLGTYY
The method, boiled down:
as §1

A further experiment addresses ELF1 (Homo sapiens, UniProt P32519 1-619). The method, boiled down: as §1
In a further experiment the target is T5, EHF (Homo sapiens, UniProt Q9NZC4 1-300).
T5 sequence: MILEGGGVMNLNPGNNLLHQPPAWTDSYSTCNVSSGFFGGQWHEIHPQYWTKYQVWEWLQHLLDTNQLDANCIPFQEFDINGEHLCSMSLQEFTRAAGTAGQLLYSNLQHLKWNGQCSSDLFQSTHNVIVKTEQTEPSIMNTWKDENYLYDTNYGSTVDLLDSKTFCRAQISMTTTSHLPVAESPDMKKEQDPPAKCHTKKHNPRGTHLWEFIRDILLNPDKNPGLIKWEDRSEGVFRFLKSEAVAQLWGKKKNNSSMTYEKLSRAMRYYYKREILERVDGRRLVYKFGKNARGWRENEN
Summed up: as §1

The target of a further experiment is SPI1 (Homo sapiens, UniProt P17947 1-270). Summed up: as §1
A further experiment has as its target SPIB (Homo sapiens, UniProt Q01892 1-262). The method, boiled down:
as §1

The next experiment addresses T6, ELK3 (Homo sapiens, UniProt P41970 1-407).
T6 sequence: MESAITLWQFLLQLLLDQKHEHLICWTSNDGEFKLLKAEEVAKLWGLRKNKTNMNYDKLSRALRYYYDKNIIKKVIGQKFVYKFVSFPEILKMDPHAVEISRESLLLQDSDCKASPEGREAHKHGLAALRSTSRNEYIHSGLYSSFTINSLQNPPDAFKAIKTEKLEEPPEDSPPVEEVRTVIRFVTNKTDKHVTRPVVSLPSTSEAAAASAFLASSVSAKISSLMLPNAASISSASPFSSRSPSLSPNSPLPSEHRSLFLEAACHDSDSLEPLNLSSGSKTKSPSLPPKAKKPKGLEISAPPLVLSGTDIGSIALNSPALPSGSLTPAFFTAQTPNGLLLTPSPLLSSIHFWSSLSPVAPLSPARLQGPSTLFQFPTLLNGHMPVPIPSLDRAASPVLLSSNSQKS
Summed up: as §1

Sequence of SPIB (Q01892 whole entry): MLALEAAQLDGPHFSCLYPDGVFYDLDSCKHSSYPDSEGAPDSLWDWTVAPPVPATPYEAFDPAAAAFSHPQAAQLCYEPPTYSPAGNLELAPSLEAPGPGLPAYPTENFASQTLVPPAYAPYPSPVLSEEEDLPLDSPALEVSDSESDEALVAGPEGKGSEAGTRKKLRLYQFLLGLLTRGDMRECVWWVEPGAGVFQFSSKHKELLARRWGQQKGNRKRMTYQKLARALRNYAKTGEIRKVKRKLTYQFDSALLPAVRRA
Sequence of ELF1 (P32519 whole entry): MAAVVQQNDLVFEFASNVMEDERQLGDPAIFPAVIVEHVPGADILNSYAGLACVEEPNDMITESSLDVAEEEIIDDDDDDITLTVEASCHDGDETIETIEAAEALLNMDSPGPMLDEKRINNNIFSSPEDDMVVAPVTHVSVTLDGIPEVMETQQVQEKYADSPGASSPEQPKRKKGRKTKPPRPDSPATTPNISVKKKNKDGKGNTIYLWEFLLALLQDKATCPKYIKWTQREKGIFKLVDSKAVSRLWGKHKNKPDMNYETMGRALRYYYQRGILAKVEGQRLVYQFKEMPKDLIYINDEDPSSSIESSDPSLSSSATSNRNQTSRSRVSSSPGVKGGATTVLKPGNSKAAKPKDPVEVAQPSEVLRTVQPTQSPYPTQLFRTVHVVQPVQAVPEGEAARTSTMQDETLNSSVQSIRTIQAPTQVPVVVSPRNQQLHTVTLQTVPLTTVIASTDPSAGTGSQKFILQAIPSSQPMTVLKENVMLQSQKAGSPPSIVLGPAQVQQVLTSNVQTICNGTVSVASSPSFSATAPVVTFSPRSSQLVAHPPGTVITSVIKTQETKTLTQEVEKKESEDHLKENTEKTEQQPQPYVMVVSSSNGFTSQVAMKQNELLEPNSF

With CCAAAA, the binding signal with FLI1 was 1.09 fold enrichment (6-mer frequency, TF over GST control); with ELK1, 1.13 fold enrichment (6-mer frequency, TF over GST control); in the experiment with GABPA, 1.16 fold enrichment (6-mer frequency, TF over GST control); in the experiment with ERG it was 1.12 fold enrichment (6-mer frequency, TF over GST control); with ELF1, 1.17 fold enrichment (6-mer frequency, TF over GST control); with EHF, 1.15 fold enrichment (6-mer frequency, TF over GST control). Moreover, the binding signal was 1.29 fold enrichment (6-mer frequency, TF over GST control) with SPI1; 1.12 fold enrichment (6-mer frequency, TF over GST control) with SPIB; 1.13 fold enrichment (6-mer frequency, TF over GST control) with ELK3.

Turning to CTCTGG, the binding signal with FLI1 is 1.31 fold enrichment (6-mer frequency, TF over GST control); with ELK1, 1.5 fold enrichment (6-mer frequency, TF over GST control); with GABPA it was 1.3 fold enrichment (6-mer frequency, TF over GST control); in the experiment with ERG, 1.28 fold enrichment (6-mer frequency, TF over GST control); with ELF1, 1.34 fold enrichment (6-mer frequency, TF over GST control); in the experiment with EHF it was 1.35 fold enrichment (6-mer frequency, TF over GST control). For the same sequence, the binding signal with SPI1 was 1.4 fold enrichment (6-mer frequency, TF over GST control); with SPIB, 1.12 fold enrichment (6-mer frequency, TF over GST control); with ELK3 it was 1.48 fold enrichment (6-mer frequency, TF over GST control).

Take TAAAAG: the binding signal with FLI1 was 1.12 fold enrichment (6-mer frequency, TF over GST control); in the experiment with ELK1, 1.18 fold enrichment (6-mer frequency, TF over GST control); with GABPA it was 1.24 fold enrichment (6-mer frequency, TF over GST control); in the experiment with ERG it was 1.1 fold enrichment (6-mer frequency, TF over GST control); in the experiment with ELF1, 1.12 fold enrichment (6-mer frequency, TF over GST control); with EHF, 1.16 fold enrichment (6-mer frequency, TF over GST control). Further, the binding signal with SPI1 is 1.31 fold enrichment (6-mer frequency, TF over GST control); with SPIB, 1.18 fold enrichment (6-mer frequency, TF over GST control); with ELK3, 1.15 fold enrichment (6-mer frequency, TF over GST control).

With ACCTGC, the binding signal in the experiment with FLI1 was 1.37 fold enrichment (6-mer frequency, TF over GST control); with ELK1, 1.52 fold enrichment (6-mer frequency, TF over GST control); with GABPA, 1.39 fold enrichment (6-mer frequency, TF over GST control); with ERG, 1.39 fold enrichment (6-mer frequency, TF over GST control); with ELF1, 1.54 fold enrichment (6-mer frequency, TF over GST control); with EHF, 1.67 fold enrichment (6-mer frequency, TF over GST control). Besides, the binding signal was 1.46 fold enrichment (6-mer frequency, TF over GST control) with SPI1; 1.39 fold enrichment (6-mer frequency, TF over GST control) with SPIB; 1.33 fold enrichment (6-mer frequency, TF over GST control) with ELK3.

For the sequence ACGTCT, the binding signal with FLI1 is 1.13 fold enrichment (6-mer frequency, TF over GST control); with ELK1, 1.2 fold enrichment (6-mer frequency, TF over GST control); with GABPA, 1.14 fold enrichment (6-mer frequency, TF over GST control); in the experiment with ERG, 1.22 fold enrichment (6-mer frequency, TF over GST control); with ELF1 it was 1.17 fold enrichment (6-mer frequency, TF over GST control); with EHF, 1.13 fold enrichment (6-mer frequency, TF over GST control). For the same sequence, the binding signal in the experiment with SPI1 was 1.15 fold enrichment (6-mer frequency, TF over GST control); with SPIB, 1.35 fold enrichment (6-mer frequency, TF over GST control); with ELK3 it was 1.18 fold enrichment (6-mer frequency, TF over GST control).

In the case of TGGTTT, the binding signal was 1.6 fold enrichment (6-mer frequency, TF over GST control) with FLI1; 1.44 fold enrichment (6-mer frequency, TF over GST control) in the experiment with ELK1; 1.55 fold enrichment (6-mer frequency, TF over GST control) in the experiment with GABPA; 1.51 fold enrichment (6-mer frequency, TF over GST control) with ERG; 1.58 fold enrichment (6-mer frequency, TF over GST control) with ELF1; 1.48 fold enrichment (6-mer frequency, TF over GST control) with EHF. In addition, the binding signal with SPI1 is 1.66 fold enrichment (6-mer frequency, TF over GST control); with SPIB, 1.43 fold enrichment (6-mer frequency, TF over GST control); with ELK3, 1.6 fold enrichment (6-mer frequency, TF over GST control).

Consider CTTTTG, for which the binding signal was 1.42 fold enrichment (6-mer frequency, TF over GST control) with FLI1; 1.35 fold enrichment (6-mer frequency, TF over GST control) in the experiment with ELK1; 1.41 fold enrichment (6-mer frequency, TF over GST control) with GABPA; 1.25 fold enrichment (6-mer frequency, TF over GST control) with ERG; 1.34 fold enrichment (6-mer frequency, TF over GST control) with ELF1; 1.32 fold enrichment (6-mer frequency, TF over GST control) with EHF. The binding signal in the experiment with SPI1 is 1.6 fold enrichment (6-mer frequency, TF over GST control); in the experiment with SPIB it was 1.42 fold enrichment (6-mer frequency, TF over GST control); with ELK3, 1.23 fold enrichment (6-mer frequency, TF over GST control).
